Seven compounds from PubChem BioAssay (Tox21) can be followed below.

Assay [1] can be described thus: qHTS assay to identify small molecule antagonists of the estrogen related receptor (ERR) signaling pathway from Tox21 library - cell viability counter screen (AID 1224834). Also: nearly all actives have a fitted effect of over 30% in size. Also: potency is read from the fitted curve at half-maximal effect. Put shortly: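 Seeded ERR cells were rested 6 h at 37 C/5% CO2 before compounds, positive and negative controls or DMSO were added. Incubation continued for 17.5 h, and viability was then quantified by CellTiter-Fluor fluorescence.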

Assay [2] has as its target Luciferin 4-monooxygenase (Photinus pyralis) (UniProt P08659). Put plainly: qHTS assay to identify small molecule inhibitors of firefly luciferase (AID 1224835). Also: nearly all actives have a fitted effect of over 25% in size. Also: potency is read from the fitted curve at half-maximal effect. Put shortly: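 Quantitative HTS format; KM concentrations of both substrates. Purified P. pyralis FLuc activity quantified from luminescence images.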
The nature of assay [3]: qHTS assay to identify small molecule agonists of the constitutive androstane receptor (CAR) signaling pathway - cell viability counter screen (AID 1224836). Also: nearly all actives have a fitted effect of over 45% in size. Put shortly: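 Multiplexed viability check: HepG2-CYP2B6-hCAR cells, 15-point compound dosing, 0.75 uM PK11195 final, 23 h at 37 C, CellTiter-Fluor fluorescence.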
Assay [4] can be described thus: qHTS assay to identify small molecule antagonists of the constitutive androstane receptor (CAR) signaling pathway - cell viability counter screen (AID 1224837). Also: nearly all actives have a fitted effect of over 45% in size. Put shortly:
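To flag cytotoxic false antagonists, HepG2 hCAR/CYP2B6-2.2kb cells were treated 23 hr with 15-concentration compound series and 50 nM CITCO at 37 C/5% CO2; CellTiter-Fluor fluorescence was the measured end point.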
Background: In qHTS, concentration-response curves come from the screen itself.

Assay [5] has as its target Nuclear receptor subfamily 1 group I member 3 (Homo sapiens) (UniProt Q14994). Nature of the assay: qHTS assay to identify small molecule antagonists of the constitutive androstane receptor (CAR) signaling pathway (AID 1224838).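 Also: HepG2 cells stably expressing hCAR with CYP2B6 luciferase reporter stimulated by CITCO; nearly all actives have a fitted effect of over 40% in size.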 Put shortly:
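Human hepatoma HepG2 cells expressing hCAR and a CYP2B6 promoter (2.2 kb) luciferase construct; compound titration (15 points) with 50 nM CITCO final, 24 h at 37 C/5% CO2; luminescence via ONE-Glo after 30 min at room temperature.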

For assay [6] the target is unchanged. Put plainly: qHTS assay to identify small molecule agonists of the constitutive androstane receptor (CAR) signaling pathway (AID 1224839). Also: nearly all actives have a fitted effect of over 15% in size. Also: potency is read from the fitted curve at half-maximal effect.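 As to activation: HepG2 cells stably carrying human CAR and a CYP2B6 luciferase reporter.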 The method, boiled down:
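Using human hepatoma HepG2 cells engineered with hCAR and a CYP2B6-2.2kb reporter, 15-concentration compound series were incubated 24 h alongside PK11195 at 0.75 uM final, with luminescence quantified afterwards.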

A short description of assay [7]: qHTS assay to identify small molecule antagonists of the estrogen related receptor signaling pathway with the pleiotropic PPARgamma coactivator (PGC) from Tox21 10K library - cell viability counter screen (AID 1224840; active = well fitted cell-killing curve with a large enough effect in the repeat runs, not every such curve was filed as active; also: nearly all actives have a fitted effect of over 40% in size). The method, boiled down: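 Seeded PGC/ERR cells (2,000/well, 6 h, 37 C/5% CO2) get compound by pin tool; 17.5 h incubation at 37 C; CellTiter-Fluor added, 30 min, fluorescence measured.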

The target of assay [8] is Thyrotropin receptor (Homo sapiens) (UniProt P16473). Nature of the assay: qHTS assay to identify small molecule agonists of the thyroid stimulating hormone receptor (TSHR) signaling pathway (AID 1224843; calls by dose curve; also: nearly all actives have a fitted effect of over 45% in size). Put shortly:
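Compounds are titrated over 15 concentrations, in triplicate, onto TSHR-HEK293 cells seeded at 800/well. Plates sit 30 min at room temperature before cAMP-d2 and anti-cAMP cryptate are added; signal is read after a further hour.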

The nature of assay [9]: qHTS assay to identify small molecule agonists of the hypoxia (HIF-1) signaling pathway - cell viability counter screen (AID 1224844; calls by dose curve; also: nearly all actives have a fitted effect of over 50% in size; also: potency is read from the fitted curve at half-maximal effect). Put shortly:
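HRE-bla ME-180; 0.5% dFBS; cpd 17 h, 37C, 5% CO2; CellTiter-Glo lum., 30 min RT, post-FRET read, same wells.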

The nature of assay [10]: qHTS assay to identify small molecule agonists of H2AX (AID 1224845; active = well fitted activation curve with a large enough effect in the signal ratio in the repeat runs, not every such curve was filed as active; the % refers to the signal ratio). Put shortly:
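Wild-type CHO-K1 cells plated overnight, then exposed 3 hr at 37C to compounds at 15 concentrations (0.76% DMSO). Lysed, then HTRF anti-pH2AX(S139)-cryptate/anti-H2AX-d2 detection after 24 hr at room temperature; emissions 665 and 620 nm.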

The nature of assay [11]: qHTS assay to identify small molecule agonists of the hypoxia (HIF-1) signaling pathway (AID 1224846; active = well fitted activation curve with a large enough effect in the signal ratio in the repeat runs, not every such curve was filed as active; the % refers to the signal ratio). Put shortly:
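Reporter induction in HRE-bla ME-180 cells is taken as agonism: cells sit 5 hrs after plating, receive compounds or DMSO only, incubate 17 hrs at 37C under 5% CO2, and are loaded with CCF4-AM for beta-lactamase FRET measurement.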

Assay [12] is described as follows: qHTS assay to identify small molecule agonists of H2AX - cell viability counter screen (AID 1224847; calls by dose curve; also: top concentration of the series differs between compounds; nearly all actives have a fitted effect of over 30% in size). The method, boiled down:
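After overnight plating of 1000 CHO-K1 cells per well, a 15-concentration compound series was applied for 3 hr at 37C. Luminescence from CellTiter-Glo, read following 30 min at room temperature, reflected cell viability.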

Assay [13] is described as follows: qHTS RealTime-Glo MT Cell Viability Assay in HepG2 cells - 24 hour (AID 1224867). Also: nearly all actives have a fitted effect of over 50% in size. Put shortly: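 Real-time, nonlytic viability: 600 HepG2 cells/well mixed with NanoLuc enzyme plus prosubstrate; 5 h settle, compound (DMSO) added by pintool; luminescence monitored over 40 h at 37 C.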
The nature of assay [14]: qHTS RealTime-Glo MT Cell Viability Assay in HEK293 cells - 32 hour (AID 1224868). Also: nearly all actives have a fitted effect of over 50% in size. Also: potency is read from the fitted curve at half-maximal effect. The method, boiled down:
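Cells + reagent dispensed (600 cells/well, HEK293) → 5 h at 37 C/5% CO2 → 23 nL compound in DMSO pinned → 40 h at 37 C → luminescence read at 0, 8, 16, 24, 32, 40 h.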

Assay [15] can be described thus: A CellTox Green Cytotoxicity Assay to monitor cytotoxicity in HEK293 cells - 0 hour (AID 1224869). Also: nearly all actives have a fitted effect of over 50% in size. Put shortly:
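Tox21 screen in HEK293: membrane-impermeant cyanine dye fluoresces on binding dead-cell DNA; compound pinned 5 h post-seeding, plates held at 37 C, signal read repeatedly through 40 h.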

Assay [16] can be described thus: qHTS RealTime-Glo MT Cell Viability Assay in HepG2 cells - 40 hour (AID 1224870). Also: nearly all actives have a fitted effect of over 50% in size. Put shortly:
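HepG2 cells mixed with RealTime-Glo MT reagents (NanoLuc plus cell-permeant prosubstrate) were seeded at 600 cells/well, incubated 5 h at 37 C/5% CO2, then pinned with compounds in DMSO; nonlytic luminescence tracked viability during 40 h treatment.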

A short description of assay [17]: qHTS assay to identify small molecule antagonists of the estrogen related receptor signaling pathway with the pleiotropic PPARgamma coactivator (PGC) from Tox21 10K library (AID 1224841; call rule not given here). Put shortly:
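Test chemicals dissolved in DMSO were applied to pre-incubated (6 h) PGC/ERR cells at 2,000 cells/well for an 18 h, 37 C treatment; reporter luminescence was then read using One-Glo.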

A short description of assay [18]: qHTS assay to identify small molecule agonists of the estrogen related receptor signaling pathway with the pleiotropic PPARgamma coactivator (PGC) from Tox21 10K library (AID 1224842). Also: nearly all actives have a fitted effect of over 15% in size. The method, boiled down: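 PGC/ERR reporter cells (NTP line) were seeded 2,000 per well, rested 6 h at 37 C/5% CO2, then pin-dosed with compounds in DMSO for 18 h at 37 C; luciferase read by One-Glo luminescence after 30 min at room temperature.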

A short description of assay [19]: qHTS assay to identify small molecule antagonists of the estrogen related receptor (ERR) signaling pathway from Tox21 library (AID 1224848). Also: nearly all actives have a fitted effect of over 50% in size. Also: potency is read from the fitted curve at half-maximal effect. Put shortly:
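First, 2,000 ERR cells per well were plated and held 6 h at 37 C/5% CO2. Next, compounds in DMSO were pinned in and left 18 h at 37 C. Finally, ONE-Glo was added and luminescence read after 30 min at room temperature.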

The nature of assay [20]: qHTS assay to identify small molecule agonists of the estrogen related receptor (ERR) signaling pathway from Tox21 library (AID 1224849; calls by dose curve; also: nearly all actives have a fitted effect of over 15% in size). The note with it: ERR reporter cell line, ONE-Glo luciferase, 18 h. The method, boiled down:
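Tox21 compounds tested for ERR agonism in an NTP reporter cell line: 18 h treatment at 37 C, then ONE-Glo luminescence.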

Several values for one entry are separate records, joined by “and”; a condition that tells them apart may be missing. Equal values may be shown once. Inconclusive results are not listed. A structure can be active in one record and inactive in another. Activity calls are given as the source filed them. Unless noted, calls follow the shape of the dose curve; as a rule, active = well fitted curve in the direction sought with a large enough effect in the repeat runs; inconclusive = weak or mixed curves; inactive = no such curve, though single readings can be large; an effect the other way counts as inactive or inconclusive.
% is scaled to controls: 0 for no effect and ±100 for the full control effect.

Sequence of Luciferin 4-monooxygenase (Photinus pyralis) (P08659 whole entry, looked up): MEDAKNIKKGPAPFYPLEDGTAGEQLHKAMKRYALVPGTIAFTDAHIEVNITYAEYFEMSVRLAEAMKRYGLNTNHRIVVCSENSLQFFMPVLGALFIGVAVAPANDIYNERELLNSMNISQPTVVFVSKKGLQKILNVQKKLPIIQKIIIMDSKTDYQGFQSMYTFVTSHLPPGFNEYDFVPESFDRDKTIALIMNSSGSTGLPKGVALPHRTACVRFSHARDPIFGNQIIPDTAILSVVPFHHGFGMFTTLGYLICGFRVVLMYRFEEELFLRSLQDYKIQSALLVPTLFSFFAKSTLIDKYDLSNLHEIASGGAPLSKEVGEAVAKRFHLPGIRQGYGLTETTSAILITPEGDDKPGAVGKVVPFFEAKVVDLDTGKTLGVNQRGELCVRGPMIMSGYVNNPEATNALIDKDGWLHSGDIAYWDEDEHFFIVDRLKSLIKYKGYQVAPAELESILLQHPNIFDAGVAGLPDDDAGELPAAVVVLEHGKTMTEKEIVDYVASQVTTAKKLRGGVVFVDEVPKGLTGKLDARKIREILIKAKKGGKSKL
Sequence of Thyrotropin receptor (Homo sapiens) (P16473 whole entry, looked up): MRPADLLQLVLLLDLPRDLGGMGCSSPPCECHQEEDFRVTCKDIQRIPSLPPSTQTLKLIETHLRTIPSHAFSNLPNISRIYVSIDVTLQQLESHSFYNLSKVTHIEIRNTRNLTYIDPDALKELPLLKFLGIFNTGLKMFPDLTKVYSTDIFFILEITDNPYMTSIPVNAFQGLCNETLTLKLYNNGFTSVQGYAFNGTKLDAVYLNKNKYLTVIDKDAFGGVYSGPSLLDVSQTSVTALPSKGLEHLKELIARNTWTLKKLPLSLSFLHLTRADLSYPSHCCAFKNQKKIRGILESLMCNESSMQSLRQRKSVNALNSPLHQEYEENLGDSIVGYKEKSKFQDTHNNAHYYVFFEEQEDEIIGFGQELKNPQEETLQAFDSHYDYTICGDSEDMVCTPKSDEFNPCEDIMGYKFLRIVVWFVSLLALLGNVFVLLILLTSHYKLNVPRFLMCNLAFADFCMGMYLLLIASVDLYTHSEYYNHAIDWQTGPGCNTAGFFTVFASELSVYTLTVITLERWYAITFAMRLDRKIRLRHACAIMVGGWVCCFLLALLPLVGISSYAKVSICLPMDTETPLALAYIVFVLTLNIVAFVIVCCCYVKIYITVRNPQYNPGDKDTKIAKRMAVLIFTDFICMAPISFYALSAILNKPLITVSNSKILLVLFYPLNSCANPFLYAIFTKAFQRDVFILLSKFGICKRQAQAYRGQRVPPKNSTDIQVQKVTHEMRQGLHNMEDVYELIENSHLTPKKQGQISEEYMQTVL
Sequence of Nuclear receptor subfamily 1 group I member 3 (Homo sapiens) (Q14994 whole entry, looked up): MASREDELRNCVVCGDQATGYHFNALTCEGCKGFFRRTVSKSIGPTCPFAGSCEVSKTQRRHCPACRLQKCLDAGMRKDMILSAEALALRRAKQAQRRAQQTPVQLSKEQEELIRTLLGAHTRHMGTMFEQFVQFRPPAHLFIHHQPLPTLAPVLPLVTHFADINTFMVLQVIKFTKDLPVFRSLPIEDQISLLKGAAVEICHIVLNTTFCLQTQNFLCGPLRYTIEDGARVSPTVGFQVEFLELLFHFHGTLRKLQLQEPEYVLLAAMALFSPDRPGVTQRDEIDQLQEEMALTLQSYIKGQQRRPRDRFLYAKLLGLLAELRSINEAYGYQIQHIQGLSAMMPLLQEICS

Take `CCC(Cc1c(I)cc(I)c(N)c1I)C(=O)O` (stereo not drawn): the Potency result in [1], in [2], in [3], in [4], in [5] and in [7] was “inactive” in each case. Moreover, the Potency entry in [8], in [10], in [12], in [13], in assay [14] and in assay [15] was “inactive” throughout. The Potency entry in [16] is “inactive”. Moreover, the Potency is 47 µM (active) in [6]; 42.3 µM (active) and 15.1 µM (active) in assay [9]. Also, in [11], the call was inactive.
Regarding `C[C@]12C=CC(=O)C=C1CC[C@H]1[C@@H]3C[C@@H](O)[C@](O)(C(=O)CO)[C@@]3(C)C[C@H](O)[C@@]12F`, the Potency result in [1], in assay [2], in [3], in assay [4], in [7] and in [17] was “inactive” throughout. In addition, the Potency result in assay [18], in assay [8], in assay [9], in assay [10], in [12] and in assay [19] was “inactive” throughout. Besides, the Potency result in assay [13], in [14], in assay [15] and in assay [16] was “inactive” each time. For the same compound, in [11], the result was inactive. Also, the figures for the activity change, positive = activation in assay [20] (at 42.5 µM (top of the series)) and in [20] (at 92.4 µM (top of the series)) were 2.12% (inactive) and -0.443% (inactive), respectively.
On to `CC(C)=CCO`, for which the Potency result in assay [1], in assay [2], in assay [3], in [4], in assay [7] and in [17] was “inactive” throughout. Further, the Potency entry in [18], in assay [8], in assay [9], in [10], in [12] and in [19] was “inactive” each time. Moreover, the Potency entry in [13], in assay [14], in assay [15] and in assay [16] was “inactive” in each case. Also, in assay [11], the compound was called inactive. Moreover, in assay [20] (at 92.4 µM (top of the series)), the activity change, positive = activation is -0.501% (inactive).
`C[C@]12CC[C@@H]3c4ccc(O)cc4CC[C@H]3[C@@H]1CC[C@@H]2O`: the Potency in assay [1] was 30.6 µM (active) and 43.3 µM (active); in assay [2], 39.8 µM (active) and 79.6 µM (active); in assay [6] it was 9.67 µM (active) and 10.9 µM (active); in assay [19], 27.3 µM (active) and 34.4 µM (active); in assay [14], 17.3 µM (active) and 21.9 µM (active). Also, the Potency entry in assay [3], in [4], in assay [5], in [7], in assay [18] and in assay [9] was “inactive” throughout. For the same compound, the Potency entry in assay [10], in assay [12], in [13], in assay [15] and in assay [16] was “inactive” in each case. In addition, in assay [20] (at 92.4 µM (top of the series)), the activity change, positive = activation is -53.8% (inactive) and -42.2% (inactive).
As for `CC(=O)Oc1c(C)c(C)c2c(c1C)CC[C@@](C)(CCC[C@H](C)CCC[C@H](C)CCCC(C)C)O2`, the Potency result in [1], in assay [2], in assay [3], in assay [4], in assay [5] and in assay [6] was “inactive” throughout. Also, the Potency result in [7], in assay [17], in [18], in assay [8], in [9] and in assay [10] was “inactive” in each case. In addition, the Potency entry in assay [12], in [19], in [13], in assay [14], in assay [15] and in assay [16] was “inactive” each time. Also, the result in assay [11] was inactive. The activity change, positive = activation in [20] (at 42.5 µM (top of the series)) is 0% (inactive); in assay [20] (at 92.4 µM (top of the series)), 5.86% (inactive).
As to `CCOC(=O)C(C)Oc1ccc(Oc2cnc3cc(Cl)ccc3n2)cc1` (stereo not drawn), the Potency entry in assay [1], in assay [2], in assay [3], in assay [4], in [5] and in [7] was “inactive” throughout. Further, the Potency entry in [9], in [10], in [13], in assay [15] and in assay [16] was “inactive” in each case. Also, the outcome in assay [11] was inactive. Besides, the Potency in [14] was 39.9 µM (active).
Consider `c1ccc2c(c1)[nH]c1ccccc12`, for which the Potency result in [1], in assay [3], in assay [4], in assay [5], in assay [7] and in assay [9] was “inactive” each time. The Potency result in [10], in assay [12], in [13], in [14], in assay [15] and in [16] was “inactive” throughout. In addition, the Potency in assay [2] was 39.2 µM (active) and inactive. In addition, the result in assay [11] was inactive.
